# Screening results: PubChem BioAssay, National Center for Advancing Translational Sciences (NCATS)
# Sampled rows, rich in hits. Any-hit rate of the full collection: about 7.5%.
# Luc counter – counter-screen: inhibitors of Kinase-Glo firefly luciferase | Q27757 | Kinase-Glo luciferase, ATP luminescence, 8 min | Potency, µM (series often up to 38.3 µM), for the others: top-dose activity change, negative = inhibition, hits mostly inhibitors | 0.28% of 200,000 active | AID 1379; note: % is set by controls: 0 for no effect and ±100 for the full control effect; nearly all actives have a fitted effect of over 60% in size
#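 Luminescence was the read-out, taken after 8-minute incubation at ambient temperature. Luciferase turned over luciferin with 10 uM ATP in imidazole pH 7.2 buffer containing KCl, MgCl2, Tween 20 and BSA.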
# ELG1 genotox – induces genotoxicity in HEK293T cells with luciferase-tagged ELG1 | HEK293T ELG1-luciferase reporter, luminescence, 16 h | Potency, µM (doses to about 46 µM), without a hit: at the highest dose activity change, positive = activation, most hits filed as activators | 1.3% of 330,000 active; note: % of control where 0% means no effect; nearly all actives have a fitted effect of over 60% in size
#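 Cells (2,000/well) expressing the ELG1-luciferase fusion are dosed by pin tool and kept 16 hr at 37 °C, 5% CO2. Signal comes from ONE-Glo luciferase reagent after 30 min at room temperature.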
# FLuc modulator – firefly luciferase modulation, counter-screen for miR-21 project | purified FLuc, Km substrates, luminescence inhibition | AID 588342 | P08659 | 6.9% of 360,000 active | Potency, µM (doses to about 57.5 µM), for the others: at the top dose activity change, negative = inhibition, actives largely listed as inhibitors;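 note: plate controls were vehicle for no effect and reference inhibitor for full effect; nearly all actives have a fitted effect of over 55% in size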
# Target sequence (P08659 whole entry, looked up): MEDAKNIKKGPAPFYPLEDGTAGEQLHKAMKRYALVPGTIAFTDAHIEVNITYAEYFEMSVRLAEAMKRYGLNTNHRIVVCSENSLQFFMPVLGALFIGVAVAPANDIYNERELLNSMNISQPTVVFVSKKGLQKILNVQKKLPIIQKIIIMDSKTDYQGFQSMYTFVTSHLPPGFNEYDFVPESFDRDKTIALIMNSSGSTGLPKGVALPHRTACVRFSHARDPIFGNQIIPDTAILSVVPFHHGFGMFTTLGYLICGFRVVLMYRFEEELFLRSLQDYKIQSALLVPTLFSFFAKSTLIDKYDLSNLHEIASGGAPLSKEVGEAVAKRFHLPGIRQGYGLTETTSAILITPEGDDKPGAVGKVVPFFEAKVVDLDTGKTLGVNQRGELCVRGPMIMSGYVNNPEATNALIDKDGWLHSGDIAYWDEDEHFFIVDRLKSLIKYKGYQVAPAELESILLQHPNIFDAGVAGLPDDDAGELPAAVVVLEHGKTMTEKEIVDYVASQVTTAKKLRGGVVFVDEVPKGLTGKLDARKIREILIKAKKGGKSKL
#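 Purified P. pyralis luciferase, 10 nM final, with Km-level 10 uM D-luciferin and 10 uM ATP in 50 mM Tris acetate pH 7.5, 10 mM Mg acetate, 0.01% Tween-20, 0.05% BSA; 6-point qHTS titration about 60 µM downward; luminescence read.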
# Rab9 prom act – activators of Rab9 promoter. Huh7 Rab9 promoter-luciferase reporter, luminescence, 24 h. Potency, µM (top dose mostly 9.22 µM), for inactives: at the top dose activation, negative = inhibition, usual class: activators. 2.8% of 320,000 active. AID 485297; note: % of control where 0% means no effect; nearly all actives have a fitted effect of over 60% in size
#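 Cell-based reporter: Huh7 stable for Rab9 promoter-driven luciferase, plated in reduced-serum medium with 10% FBS at 1500 cells/well, compound-treated 24 h at 37 °C, luminescence read after 10 min reagent.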
# NPC1 prom act – NPC1 promoter activation; Huh7 NPC1 promoter luciferase reporter, 24 h; Potency, µM (highest dose often 9.22 µM), inactives show at the top dose activation, hits mostly activators; 2.4% of 320,000 active; AID 485313; note: % of control where 0% means no effect; nearly all actives have a fitted effect of over 60% in size
#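 Luminescence from an NPC1 promoter-driven luciferase reporter in stably transfected Huh7 cells was measured after 24 h compound treatment at 37 °C, followed by 10 min ambient incubation with luciferase detection reagent.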
# SMN2 splice up – enhancers of SMN2 splice variant expression | AID 1458 | HEK293 SMN2-luciferase splicing reporter, luminescence, 30-36 h | Potency, µM (highest dose often 46.1 µM), without a hit: at the highest dose activity change, positive = activation, actives largely listed as activators | 2.8% of 210,000 active; note: % of control where 0% means no effect; nearly all actives have a fitted effect of over 55% in size
#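 HEK293 cells carry an SMN2 minigene-luciferase reporter in which exon 7 inclusion puts luciferase in frame. Cells were seeded at 2000 cells/well, attached for 10-12 hours, then exposed to compounds for 30-36 hours at 37C before ONE-Glo luminescence.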
# * marks the source's active call; other numbers are inactive results; ? = inconclusive; · = no result given; ! = a repeat was not active; [ ] = another dose, or the depositor's remark. Calls come from the whole dose curve; as a rule, active = well fitted curve in the direction sought with a large enough effect; inconclusive = small, poorly fitted or top-dose-only effect, or another doubt; inactive = no such curve, though single readings can be large; an effect the other way counts as inactive or inconclusive. Potency is the fitted concentration of half-maximal effect.
SMILES,Luc counter,ELG1 genotox,FLuc modulator,Rab9 prom act,NPC1 prom act,SMN2 splice up
Cc1ccc(CNC(=O)Nc2cccc(C)c2)cc1,-1%,?,9.5µM*,2.8µM*,?,?
Cc1cc(C)n(CCOC(=O)c2sc3ccccc3c2Cl)n1,-3%,11%,8.5µM*,3%,-2%,-11%
Cc1occc1C(=O)Nc1cccc([N+](=O)[O-])c1C,·,0%,-3%,13%,-3%,·
CCOC(=O)c1sc(N)c(C(=O)Nc2ccccc2)c1C,2%,17%,?,2.8µM*,22%,·
COc1ccc(NC(=O)/C(C#N)=C/c2ccc(-c3ccccc3C(=O)O)o2)cc1,·,7%,6.7µM*,17%,23%,·
NC(=S)c1ccc[n+]([C@@H]2O[C@@H](COP(=O)([O-])OP(=O)(O)OC[C@H]3O[C@@H](n4cnc5c(N)ncnc54)[C@H](OP(=O)(O)O)[C@@H]3O)C(O)C2O)c1 (stereo not given in full),·,·,·,-6%[46.1 µM],3%[46.1 µM],·
CC(C)(C)c1ccc(-c2csc(NNC3=NCCCCC3)n2)cc1,-4%,?,15µM*,-1%,2%,-15%
CN(C(=O)c1cccnc1)c1nnc(-c2cnccn2)s1,-3%,14%,?,0%,4%,21%
Cn1c(=O)n(C)c2cc3[nH]cnc3cc21,·,6%,0%,12%,-4%,·
O=C(CC(=O)c1ccccc1)Nc1ccc2c(c1)OCCO2,-6%,?,6.7µM*,1.4µM*,2.5µM*,13µM*
O=C(Nc1ccccc1Oc1ccsc1C(=O)O)c1ccccc1F,·,-5%,-4%,-5%,2%,·
CNC(=S)N/N=C/c1cccc(OCc2ccccc2F)c1,-13%,?,4.8µM*,18%,13%,1%
Cc1cccc(OC(=O)CSc2nnc(-c3cccs3)o2)c1C,·,·,0%,·,·,·
Cc1ccc2c(nc3s/c(=C/c4cccs4)c(=O)n32)c1C,-7%,16µM*,1.9µM*,3.5µM*,29%,?
CN(Cc1cccnc1)C(=O)c1cc(COc2ccc3c(c2)CCCC3)on1,·,?,11µM*,?,1.3µM*,·
COc1cc(/C=N/NC(=S)NCc2ccco2)cc(OC)c1OC,1%,32%,0%,-3%,-1%,35µM*
CC(C)Oc1cccc(-c2cc(C(=O)NN3CCOCC3)c3ccccc3n2)c1,·,-1%,13µM*,-2%[1.84 µM],-1%,·
O=C(CCCc1cccs1)Nc1ccc2c(c1)OCO2,-3%,?,11µM*,2.8µM*,2.2µM*,14µM*
CCc1ccc(S(=O)(=O)/N=C2\C=C(NS(=O)(=O)c3ccccc3)C(=O)c3ccccc32)cc1,·,?,15µM*,14%,22%,·
Nc1nonc1C(=O)N/N=C\c1cc2c(cc1Cl)OCO2,·,15%,?,-2%,-7%,·
Nc1nc(C2CCOCC2)cs1,·,0%,-2%,1%,2%,·
COCCCNC(=O)COc1ccc(Br)cc1Cl,0%,?,?,?,?,16µM*
COc1c(O)cc2oc(-c3ccc(O)cc3)cc(=O)c2c1O,·,9.2µM*,0.85µM*,?,?,·
CCN(CC)C(=O)Cn1cc(C(=O)C(=O)Nc2ccc3c(c2)OCCO3)c2ccccc21,·,-1%,3.4µM*,?,30%,·
Cc1ccc(-n2c3nc(=O)[nH]c(=O)c-3cc3c(C)nn(-c4ccccc4)c32)cc1Cl,·,·,1%,·,·,-2%
SMILES,Luc counter,ELG1 genotox,FLuc modulator,Rab9 prom act,NPC1 prom act,SMN2 splice up
COc1ccc2oc(=O)c(C(=O)N3CCN(c4ccccc4)CC3)cc2c1,-4%,28%,?,3%,3%,15%
CC(C)(C)c1ccc(-c2noc(-c3ccc4c(c3)CCO4)n2)cc1,·,?,8.5µM*,26%,?,·
COc1ccc2oc(=O)c(C(=O)Nc3ccccc3C)cc2c1,·,?,1.7µM*,3.2µM*,3.2µM*,·
N#C/C(=C\c1ccc(OC(F)F)cc1)C(=O)N1CCCCC1,·,15%,13µM*,-6%,0%,·
COc1cccc(NC(=O)c2sc3nc4n(c(=O)c3c2C)CCC4)c1,·,?,19µM*!,4µM*,?,·
Cn1ncc(Cl)c1C(=O)NC(=S)Nc1sc2c(c1C#N)CCCCC2,0%,1%,12µM*,5%,19%,-17%
Cc1cccc(NC(=O)CN(C)S(=O)(=O)c2ccc3c(c2)CCC(=O)N3)c1C,·,·,0%,·,·,3%
CCc1ccc(OCC(=O)NCc2ccco2)c(Br)c1,0%,?,9.5µM*,?,?,3%
COc1cc(NC(=O)CSc2ncnc3scc(-c4ccccc4)c23)c(C(=O)O)cc1OC,1%,2%,15µM*,-5%,0%,20%
COc1ccc(C(=O)N2CCC[C@@]3(CCN(Cc4ccccc4OC)C3)C2)cc1,-4%,·,·,·,·,-1%
Cc1ccc(C)c(-c2nnc(NC(=O)c3ccco3)o2)c1,·,-7%,15µM*,-2%,0%,·
Cc1cccc(N2CCN(C(=O)CN3C(=O)COc4ccc(S(=O)(=O)N5CCCC5)cc43)CC2C)c1 (stereo not given),·,·,-6%,·,·,-6%
CCCC1CCc2c(sc(NC(=O)c3cccs3)c2C(N)=O)C1 (stereo not given),-1%,5%,3.4µM*,?,?,4%
C(=N\N1CCOCC1)/c1nc(-c2ccccc2)n2ccccc12,-1%,3%,-4%,9%,1%,4%
O=C(CCSc1ccccn1)c1ccccc1,-3%,-2%,6µM*,-2%,-1%,3%
